Sampled rows, rich in hits. Any-hit rate of the full collection: about 2.1%.
eIF4H inh: inhibitors of RNA binding by human eIF4H | eIF4H fluorescence polarization binding assay | inhibition, % at 35 µM | 290,000 tested, 0.94% active;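 note: calls also rest on retests at 20 µM and on dose response follow-up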
CendR NRP1 mod: NRP-1/CendR interaction modulation; 360,000 tested, 0.85% active; inhibition, % at 25 µM; FAM-RPARPAR peptide binding to NRP-1, fluorescence polarization; O14786;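 active = inhibition or corrected inhibition above about 18%, plus a signal ratio from 0.5 to 1.5, limit read from the data, passing the limit was not always enough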
Target sequence (O14786 whole entry, looked up): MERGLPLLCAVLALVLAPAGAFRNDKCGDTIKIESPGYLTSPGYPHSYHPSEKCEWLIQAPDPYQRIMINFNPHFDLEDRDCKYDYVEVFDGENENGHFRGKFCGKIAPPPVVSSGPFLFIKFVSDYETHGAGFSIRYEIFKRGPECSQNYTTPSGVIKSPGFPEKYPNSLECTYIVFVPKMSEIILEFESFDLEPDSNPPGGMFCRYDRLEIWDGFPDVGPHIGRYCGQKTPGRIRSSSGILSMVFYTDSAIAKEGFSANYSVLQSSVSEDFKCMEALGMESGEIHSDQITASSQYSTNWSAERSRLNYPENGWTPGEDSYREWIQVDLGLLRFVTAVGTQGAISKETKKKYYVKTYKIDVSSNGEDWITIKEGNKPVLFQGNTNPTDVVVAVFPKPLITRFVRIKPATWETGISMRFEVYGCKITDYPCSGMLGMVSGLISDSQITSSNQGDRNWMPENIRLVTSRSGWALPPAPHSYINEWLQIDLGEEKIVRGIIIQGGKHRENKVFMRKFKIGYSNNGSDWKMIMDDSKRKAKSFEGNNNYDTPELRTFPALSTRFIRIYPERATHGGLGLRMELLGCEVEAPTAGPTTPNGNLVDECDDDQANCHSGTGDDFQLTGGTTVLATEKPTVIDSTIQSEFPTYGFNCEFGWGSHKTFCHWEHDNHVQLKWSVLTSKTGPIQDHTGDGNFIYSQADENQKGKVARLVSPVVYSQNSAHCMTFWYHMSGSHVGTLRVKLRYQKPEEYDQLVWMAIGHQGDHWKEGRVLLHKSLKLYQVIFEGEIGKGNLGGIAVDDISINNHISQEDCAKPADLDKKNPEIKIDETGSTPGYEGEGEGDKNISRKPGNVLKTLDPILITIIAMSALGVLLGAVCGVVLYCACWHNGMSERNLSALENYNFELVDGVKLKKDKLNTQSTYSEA
PABP FP inh: blocks human PABP binding to poly(A) RNA. P11940. fluorescence polarization. inhibition, % at 35 µM. 290,000 tested, 1% active;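 note: calls also rest on retests at 20 µM and on dose response follow-up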
MLLE-PAM2 inh: inhibitors of microRNA-mediated deadenylation, human PABP1 MLLE binding; P11940; 360,000 tested, 0.36% active; inhibition, % at 20 µM; AID 588489; GST-MLLE / FITC-PAM2 fluorescence polarization; in the data active = inhibition above about 35%, passing the limit was not always enough
Large screens that a line does not name were inactive. Unless noted, the rule behind the calls is not given here.

O=C(NCc1ccc(Cl)cc1)C1CCC(=O)N(C2CC2)C1 (stereo unspecified)	CendR NRP1 mod 20.2
Cc1cccc(OCC(=O)N2CCOCC2)c1	eIF4H inh 8.3, PABP FP inh 99
CN(Cc1ccncn1)C(=O)C1CCC(=O)N(Cc2cccc(C(F)(F)F)c2)C1 (stereo unspecified)	none
COc1ccccc1-n1cc(-c2ccc([N+](=O)[O-])cc2)[nH]c1=S	MLLE-PAM2 inh 39
Cc1csc(=O)n1CCC(=O)OCC(=O)NNC(=O)c1ccc(Cl)cc1	MLLE-PAM2 inh 45.0 (no result: eIF4H inh, PABP FP inh)
COc1ccc(NS(=O)(=O)c2cc(NC(=O)C3=NN(c4ccccc4)C(=O)CC3)ccc2OC)cc1	CendR NRP1 mod 27 (no result: eIF4H inh, PABP FP inh)
Cc1ccc(NC(=O)c2ncn(CCCN3CCN(c4ncccn4)CC3)n2)cc1C	none (no result: eIF4H inh, PABP FP inh)
CN(CC(=O)NCCc1ccc(S(N)(=O)=O)cc1)Cc1ccc(Cl)cc1Cl	none
Cc1cc(C)n(-c2ccc(C(=O)N3CCN(S(=O)(=O)c4ccc(OC(F)(F)F)cc4)CC3)cc2)n1	none (no result: eIF4H inh, PABP FP inh)
CS(=O)(=O)N1Cc2ccccc2CC1C(=O)O (stereo unspecified)	eIF4H inh inconclusive, PABP FP inh active
CCOC(=O)[C@]12Cc3c(cc(OC)c(OC)c3OC)[C@H]1N(C1CCCCC1)C(=O)c1cc(OC)ccc12	none (no result: eIF4H inh, PABP FP inh, MLLE-PAM2 inh)
COc1cc(C)ccc1OCc1cc(C(=O)NCCN2CCCC(O)C2)no1 (stereo unspecified)	none
O=C(c1coc2ccc(O)cc12)C1CC1	CendR NRP1 mod 19.1
O=C(CCSc1nnc2ccccn12)Nc1ccc2c(c1)OCO2	CendR NRP1 mod 23
COc1ccc(S(=O)(=O)Cc2ccc(C(=O)N3CCc4ccccc4C3)o2)cc1	none
CC(C)(C)[C@H]1COC(=O)[C@H](NC(=O)OCC2c3ccccc3-c3ccccc32)C/C=C\C[C@@H](CC(=O)N[C@H](CO)Cc2ccccc2)C(=O)N1	none (no result: eIF4H inh, PABP FP inh)
O=C1C=C(NCc2ccc(Cl)cc2)CC(c2ccco2)C1 (stereo unspecified)	none (no result: eIF4H inh, PABP FP inh)
C/C(=N\NC(=S)NCCc1ccccc1)c1ccc(O)cc1O	MLLE-PAM2 inh 40
COc1ccc(C2=CN(Cc3ccccc3)C(c3ccccc3)CC2=O)cc1 (stereo unspecified)	CendR NRP1 mod 21 (no result: eIF4H inh, PABP FP inh)
Cc1ccc2oc(=O)n(CCOc3ccccc3C)c2c1	CendR NRP1 mod 38
COc1ccccc1N(C(=O)CNC(=O)c1ccco1)C(C(=O)NC1CCCC1)c1ccco1 (stereo unspecified)	CendR NRP1 mod 18
CC1=C(C(=O)N(C(C)C)C(C)C)CC(CC(=O)NC2CC2)C(=O)N1CCC1=CCCCC1 (stereo unspecified)	none (no result: eIF4H inh, PABP FP inh)
C[C@]12c3[nH]c4ccc(Cl)cc4c3CCN1C(=O)[C@@H](CC(=O)NCCC1=CCCCC1)C[C@@H]2C(=O)N1CCOCC1	none (no result: eIF4H inh, PABP FP inh)
CCOc1ccc(Cc2c(C)[nH]c3ccc(C(=O)O)cc3c2=S)cc1	none
Cc1ccc(/C=c2\sc3nc(-c4ccccc4Br)nn3c2=O)o1	none
CNC(=S)Nc1sc2c(c1C(=O)OC)CCC2	eIF4H inh inconclusive, PABP FP inh active
CCn1c(C)cc(C)c(C#N)c1=O	none
CCOC(=O)/C(C#N)=C/c1cccn1-c1ccc(Cl)cc1	none
Cc1ccc(NC(=O)c2ncn(CCCNCCCc3ccccc3)n2)cc1C	CendR NRP1 mod 33 (no result: eIF4H inh, PABP FP inh)
CCOC(=O)c1c(-c2ccc(C)o2)csc1N	eIF4H inh 52.4, PABP FP inh 68.1
C#CCOCCOCCOCCNc1nc(N2CCN(C(=O)[C@H](C(C)C)n3cc(CCO)nn3)CC2)nc(N2CCN(C(=O)[C@H](Cc3ccc(O)cc3)n3cc(CCO)nn3)CC2)n1	CendR NRP1 mod 29 (no result: eIF4H inh, PABP FP inh)
OCCCn1c(C2CCCN2c2nc(-c3ccc(Cl)cc3)cs2)nc2cc(Cl)c(N3CCCCC3)cc21 (stereo unspecified)	CendR NRP1 mod 30 (no result: eIF4H inh, PABP FP inh)
O=C(O)C(O)Cc1c[nH]c2ccccc12 (stereo unspecified)	none
COc1ccc(NC(=O)c2csc(Cc3ccccc3)n2)cc1	none
CCN1C(=O)C(=Cc2cccc(OC)c2Oc2ccc([N+](=O)[O-])cc2[N+](=O)[O-])SC1=S	CendR NRP1 mod 25
CCOC(=O)N1CCN(C(=O)C2CCN(C(=O)c3ccc([N+](=O)[O-])cc3)CC2)CC1	none
CN(C)c1ccc(S(=O)(=O)NCC(=O)N2CCN(S(=O)(=O)c3cccc(F)c3)CC2)cc1[N+](=O)[O-]	none (no result: eIF4H inh, PABP FP inh)
COC(=O)CNC(=O)C(C)(C)Oc1ccc(Cl)cc1	none
Cc1cccc(Oc2sc(C(=O)c3ccccc3)c(N)c2C#N)c1	CendR NRP1 mod 30.8
CCOC(=O)c1ccc(N2C(=O)CC(Sc3nnc(C)s3)C2=O)cc1 (stereo unspecified)	CendR NRP1 mod 35
O=C(CN(c1ccccc1)S(=O)(=O)c1ccccc1)NCCSCc1ccco1	eIF4H inh 81
CCN(CC)c1ccc(S(=O)(=O)N2CCOCC2)cc1NC(=O)COC(=O)c1cccnc1SC	none (no result: eIF4H inh, PABP FP inh)
CCOC(=O)C1=C(O)/C(=C\c2sccc2C)N=C1C	eIF4H inh 78, PABP FP inh active
CC(C)(C)c1nnc(NC(=S)Nc2ccccc2)s1	eIF4H inh inconclusive, PABP FP inh inconclusive, MLLE-PAM2 inh 43
N=C(N)c1ccc(N=Nc2c(O)ccc3c2[nH]c2ccccc23)cc1	CendR NRP1 mod 72.5 (no result: eIF4H inh, PABP FP inh)
CN1C/C(=C\c2ccc(N3CCOCC3)cc2)C(=O)/C(=C/c2ccc(N3CCOCC3)cc2)C1	eIF4H inh 77.6, PABP FP inh active
COC(=O)c1c(C)[nH]c(O)c1C=Nc1ccc(Oc2ccccc2)cc1	eIF4H inh inconclusive
CCN1C(=O)[C@H]2[C@@H](c3ccc(C)cc3)N[C@]3(CCCN(Cc4ccc(OC)cc4)C3=O)[C@H]2C1=O	none (no result: eIF4H inh, PABP FP inh)
COCCn1nnnc1CN(Cc1cc2cc(OC)c(OC)cc2[nH]c1=O)C1CCCC1	eIF4H inh 51, PABP FP inh 85
Cc1ccc2c(c1)N(CC(=O)Nc1ccccc1F)C(=O)C(C)O2 (stereo unspecified)	none (no result: eIF4H inh, PABP FP inh)
CCOC(=O)C1=CCN(S(=O)(=O)c2ccccc2F)C1c1ccccc1 (stereo unspecified)	none (no result: eIF4H inh, PABP FP inh)
Cc1cc(C(=O)CSc2ncnc3ccccc23)c(C)n1C1CC1	none (no result: eIF4H inh, PABP FP inh)
COc1cc(C2Nc3cccc4cccc(c34)N2)cc(OC)c1O	none
CCC(C)[C@@H](CN)NCC1(c2ccccc2)CC1 (stereo partly specified)	none (no result: eIF4H inh, PABP FP inh)
CCc1nn(C)c2c(=O)c(=O)c2n(C)[nH]1	eIF4H inh 99, PABP FP inh 58
COc1ccc(COc2cc(-c3cccc(OC)c3)nc3ccc(NC(C)=O)cc23)cc1	CendR NRP1 mod 27
COc1cc(C(=O)OCC(=O)Nc2ccccc2C(=O)NC2CC2)c([N+](=O)[O-])cc1OC	none (no result: eIF4H inh, PABP FP inh)
CCOC(=O)C1C2C=CC(CC2)N1c1ccccc1 (stereo unspecified)	none (no result: eIF4H inh, PABP FP inh)
O=C(c1ccccc1)N1CCN(C(=O)c2nn3c(C(F)(F)F)cc(-c4ccco4)nc3c2Br)CC1	eIF4H inh 69
O=C(NCCN1CCN(Cc2ccccc2)CC1)c1ccc(CS(=O)(=O)c2c(Cl)cccc2Cl)o1	none (no result: eIF4H inh, PABP FP inh)
CC1CN(C(=S)NC(=O)c2ccc([N+](=O)[O-])cc2)CC(C)O1 (stereo unspecified)	none
Cc1cc(OC(=O)c2ccccc2C)c([N+](=O)[O-])c(=O)[nH]1	CendR NRP1 mod 34
Cc1ncc(CN2CCC(n3nccc3NC(=O)c3ccccc3)CC2)s1	none
Cc1ccc(NC(=S)NCC(O)c2ccccc2)c(C)c1 (stereo unspecified)	none
C[C@H](CO)N1C[C@H](C)[C@@H](CN(C)S(=O)(=O)c2ccc(-n3cccn3)cc2)OCc2cnnn2CCCC1=O	none (no result: eIF4H inh, PABP FP inh)
COC(=O)c1[nH]c2cc(OC)ccc2c1NC(=O)c1ccc2c(c1)OCO2	CendR NRP1 mod 20.7

From PubChem BioAssay
